Source: PubChem BioAssay (National Center for Advancing Translational Sciences (NCATS))
Rows were chosen to be rich in hits. Some 7.3% of all compounds tested hit in one or more screens of this group.
FLuc counter = inhibits or activates purified firefly luciferase, miR-21 counter-screen | P08659 | purified FLuc, Km substrates, luminescence inhibition | Potency, µM (highest dose often 57.5 µM), most hits filed as inhibitors | 360,000 compounds, 6.9% hits | AID 588342; note: nearly all actives have a fitted effect of over 55% in size
Target sequence (P08659 whole entry, looked up): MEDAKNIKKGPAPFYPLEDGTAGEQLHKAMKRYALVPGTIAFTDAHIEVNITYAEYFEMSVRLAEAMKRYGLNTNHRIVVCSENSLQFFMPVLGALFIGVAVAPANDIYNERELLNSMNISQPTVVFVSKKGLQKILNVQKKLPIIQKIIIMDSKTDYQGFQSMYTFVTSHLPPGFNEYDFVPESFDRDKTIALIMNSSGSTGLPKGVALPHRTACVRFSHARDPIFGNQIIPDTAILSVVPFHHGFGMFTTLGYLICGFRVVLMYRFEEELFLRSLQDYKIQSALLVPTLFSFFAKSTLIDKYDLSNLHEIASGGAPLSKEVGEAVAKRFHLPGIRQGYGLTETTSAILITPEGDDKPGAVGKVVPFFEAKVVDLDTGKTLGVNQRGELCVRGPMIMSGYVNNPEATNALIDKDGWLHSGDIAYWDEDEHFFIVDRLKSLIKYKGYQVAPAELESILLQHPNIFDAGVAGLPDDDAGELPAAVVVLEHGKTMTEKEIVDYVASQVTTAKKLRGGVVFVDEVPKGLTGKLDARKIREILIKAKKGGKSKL
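Biochemical qHTS of compounds, final roughly 60 µM downward over six points, against 10 nM purified firefly luciferase using Km concentrations of substrates (10 uM D-luciferin, 10 uM ATP) in Tris acetate pH 7.5 buffer; luminescence output.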
Rab9 promoter act = activators of Rab9 promoter | Huh7 Rab9 promoter-luciferase reporter, luminescence, 24 h | Potency, µM (series often up to 9.22 µM), hits mostly activators | 320,000 compounds, 2.8% hits | AID 485297; note: nearly all actives have a fitted effect of over 60% in size
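Steps: seed 1500 Huh7 Rab9-luc cells per well, rest 2 h at 37 °C; add compound in DMSO; incubate 24 h; add luciferase reagent, 10 min ambient; read luminescence.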
KinaseGlo FLuc = blocks Kinase-Glo luciferase, a counter-screen artifact. Kinase-Glo luciferase, ATP luminescence, 8 min. Potency, µM (top dose mostly 38.3 µM), most hits filed as inhibitors. 200,000 compounds, 0.28% hits. AID 1379; note: nearly all actives have a fitted effect of over 60% in size
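Kinase-Glo luciferase light output from ATP and luciferin was measured with 10 uM ATP, within the enzyme's linear range. Buffer: 50 mM imidazole pH 7.2, 50 mM KCl, 7 mM MgCl2, 0.01% Tween 20, 0.05% BSA; luminescence read after 8 min at ambient temperature.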
SMN2 splice enh = enhancers of SMN2 splice variant expression | HEK293 SMN2-luciferase splicing reporter, luminescence, 30-36 h | Potency, µM (top dose mostly 46.1 µM), actives largely listed as activators | 210,000 compounds, 2.8% hits | AID 1458; note: nearly all actives have a fitted effect of over 55% in size
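qHTS luciferase splicing reporter: luminescence rises when SMN2 exon 7 is included in transfected HEK293 cells. Compound exposure lasted 30-36 h at 37C, with 4.5 mM final sodium butyrate as control, followed by a ONE-Glo read.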
NPC1 promoter act = activates the NPC1 promoter; Huh7 NPC1 promoter luciferase reporter, 24 h; Potency, µM (highest dose often 9.22 µM), usual class: activators; 320,000 compounds, 2.4% hits; AID 485313; note: nearly all actives have a fitted effect of over 60% in size
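Stable NPC1-promoter luciferase Huh7 line; cpd (DMSO) 24 h, 37 °C, 5% CO2; Amplite luciferase reagent 10 min RT; luminescence readout. qHTS format.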
Hits are given with their value; – = inactive; ? = inconclusive; · = no result shown; [ ] = dose if it differs, or a comment. Calls come from the whole dose curve; as a rule, active = well fitted curve in the direction sought with a large enough effect; inconclusive = small, poorly fitted or top-dose-only effect, or another doubt; inactive = no such curve, though single readings can be large; an effect the other way counts as inactive or inconclusive.

SMILES	FLuc counter	Rab9 promoter act	KinaseGlo FLuc	SMN2 splice enh	NPC1 promoter act
Cc1ccc(NC2=C(N3CCOCC3)C(=O)c3ccccc3C2=O)cc1	9.5µM	–	?	–	–
OCc1ccccc1OCCOc1ccc(Cl)c2cccnc12	19µM	–	–	–	–
O=C(/C=C/c1cccs1)Nc1nncs1	17µM	?	·	·	?
CC(C)(Oc1ccc(Cl)cc1)C(=O)Nc1ccc2oc(=O)ccc2c1	–	–	·	·	–
O=C(O)c1cnn(-c2nc(-c3ccc(F)cc3)cs2)c1C(F)(F)F	21µM	?	–	–	–
O=C(Nc1ccc2oc(=O)ccc2c1)c1cc2ccccc2o1	7.6µM	1.6µM	–	3.5µM	2.5µM
Cc1cc(C(=O)COC(=O)c2ccc[nH]c2=O)c(C)n1-c1ccccc1	1.7µM	0.28µM	–	2.5µM	0.32µM
CN(C)/C=N/c1ncc(C(=O)c2ccc(Cl)cc2)s1	?	–	–	–	–
Cc1cc(/C(N)=N/OC(=O)c2ccc(Cl)cc2)no1	1.5µM	3.2µM	·	·	3.5µM
CCOc1ccc(N2C(=O)N(Cc3ccc(C)cc3C)c3ccccc3S2(=O)=O)cc1	–	·	·	·	·
COC(=O)C1CCN(C(=O)CCCOc2ccccc2)CC1	4.78µM	2.24µM	–	·	?
CC1CN(C(=O)c2cccc(C(=O)N3CC(C)OC(C)C3)c2)CC(C)O1 (configuration not stated)	–	–	–	–	–
O=C(COC(=O)c1ccc(O)cc1O)c1ccc2c(c1)OCO2	8.49µM	–	·	·	?
Cc1ccc(-c2nc(C)c(CCNC(=O)C(=O)Nc3ccc(C)c(Cl)c3)s2)cc1	–	·	·	·	·
CN=c1scc(-c2ccccc2F)n1/N=C(\C)c1cccnc1	7.6µM	1.8µM	–	11µM	1.4µM
CCCc1nn(C)c(C(=O)Nc2cccc(C)c2)c1Cl	17µM	?	–	–	?
Cc1ccccc1C(=O)NC1(C(F)(F)F)C(=O)Nc2c1c(=O)[nH]c(=O)n2-c1ccc(F)cc1 (configuration not stated)	–	·	·	–	·
O=c1c2cnn(-c3ccc(F)cc3)c2ncn1Cc1cccc(Cl)c1	–	·	·	–	·
O=C(NC(=S)Nc1ccc2c(c1)OCCO2)c1ccco1	1.7µM	1µM	·	·	?
O=C(CSc1nnc(Nc2ccccc2F)s1)NC1CC1	?	–	·	·	–
O=C(NCc1cccnc1)/C(=C/c1ccc(-c2cccc(Cl)c2)o1)S(=O)(=O)c1ccccc1	–	–	–	–	–
COc1ccc(/C=N/Nc2cc(C)nc(-n3nc(C)cc3C)n2)cc1	17µM	–	–	–	–
COC(=O)c1ccc(Nc2nnc(-c3ccc(C)c(S(=O)(=O)NCC4CCCO4)c3)c3ccccc23)cc1 (configuration not stated)	?	–	–	–	–
CCOc1cc(C#N)c(NC(=O)c2ccc(OC)c(S(=O)(=O)N3CCN(c4ccccc4)CC3)c2)cc1OCC	–	·	·	–	·
OCc1ccncc1.OCc1ccncc1.[Cl][Pt]([Cl])([Cl])[Cl]	·	·	–[7.66 µM]	–[9.22 µM]	·
SMILES	FLuc counter	Rab9 promoter act	KinaseGlo FLuc	SMN2 splice enh	NPC1 promoter act
COc1cccc(OCc2cc(/C=N/NC(=O)c3ccn[nH]3)ccc2OC)c1	15.1µM	–	–	–	–
Cc1ccc(NC(=O)Nc2ccccc2C(=O)NCc2ccccc2)cc1	4.8µM	–	–	–	–
CCN1C(=O)/C(=C/c2cnn(CC)c2C)SC1=S	?	–	–	–	–
Cc1ccc(C)c(NC(=O)c2ccccn2)c1	?	–	–	–	–
O=C(CCC1N=C2c3ccccc3N=C(SCc3ccccc3F)N2C1=O)NCc1ccc(F)cc1 (configuration not stated)	–	·	·	·	·
Cc1cccc(C)c1-n1ncc(C(=O)NC2CCCC2)c1C1CCN(C(=O)OC(C)(C)C)CC1	–	·	·	·	·
S=C1NC=NC2N=CNC12 (configuration not stated)	·	·	·	–	·
Nc1nc(N)c(CCCCc2ccccc2)c(N)n1	·	·	–[7.66 µM]	–[9.22 µM]	·
CC(=O)OCC#CCSc1nnc(-c2cccc(Br)c2)o1	–	·	·	–	·
O=C(c1ccco1)n1nc(-c2ccco2)nc1SCc1ccccc1	–	?	–	–	–
CCNC(=O)COC(=O)c1cc(C)n(-c2ccccc2)c1C	?	?	–	–	–
CCOC(=O)c1cc(OC(=O)c2ccc(OC)c(OC)c2)n(-c2ccccc2)n1	–	·	·	–	·
Cc1ccc(CONC(=O)c2ccc(C)cc2)cc1	13µM	?	·	·	?
Cc1ccc(-c2noc(CNC(=O)c3ccccc3)n2)cc1	–	·	·	–	·
c1ccc2[nH]c(SCc3cscn3)nc2c1	?	?	–	?	?
COc1ccc(-c2c(-c3cc(OC)cc(OC)c3)n(C)c3ccc(Br)cc23)cc1	–	–	·	·	–
Nc1nn(-c2cccc(F)n2)cc1-c1ccccc1	3µM	0.63µM	–	14µM	2µM
O=C(/C=C/c1ccccc1[N+](=O)[O-])c1ccc(F)cc1	13.5µM	–	–	–	–
Nc1nc2ccc(Oc3ccccc3)cc2s1	8.5µM	4µM	–	?	2.8µM
COc1ccc(NC(=O)CSc2ccc(-c3cccs3)nn2)cc1	–	·	·	·	·
Cc1ccnc(NC(=O)c2ccc(S(=O)(=O)N3CCCCC3)cc2)c1	–	–	·	·	–
NS(=O)(=O)c1ccc(CCNc2ncnc3c2cnn3-c2cccc(Cl)c2)cc1	–	·	·	·	·
Cn1c(=O)n(C)c2cc(NC(=O)c3cc4ccccc4o3)ccc21	?	–	–	·	–
COc1ccc2c(c1)O[C@@H](c1cccc(C(F)(F)F)c1)[C@H](OC(=O)NCCOc1ccccc1)C2=O	·	·	–	–	·
CC(=O)c1cnc(-c2cccc(Cl)c2)s1	–	?	–	?	?
SMILES	FLuc counter	Rab9 promoter act	KinaseGlo FLuc	SMN2 splice enh	NPC1 promoter act
COc1ccc(-n2nc(C(=O)NCC(=O)N3CCOCC3)c3ccccc3c2=O)cc1Cl	11µM	–	·	·	–
O=C(c1ccco1)N1CCN(C(=O)c2cc(-c3ccccc3)nc3ccccc23)CC1	6.7µM	–	–	–	–
CC1CCN(CCNC(=O)c2ccc(Cn3c(SCc4ccccc4)nc4cccnc43)cc2)CC1	12µM	·	·	–	·
Cc1cc(C)n(CCN(C)C(=O)CCc2nnc(CCC3CCCCC3)o2)n1	15µM	?	–	·	?
Cc1ccccc1OCC(=O)Nc1cccc(S(=O)(=O)NC2=NCCCCC2)c1	17µM	–	·	·	–
O=[N+]([O-])c1cc(N=Nc2ccc3ccccc3c2)ccc1O	3.4µM	2µM	·	·	2.2µM
CCCCC(=O)N1CCN(c2nc3ccc(OCC)cc3s2)CC1	13.5µM	–	·	·	–
Cc1ccc(N2CCN(C(=O)N3CCOCC3)CC2)cc1C	–	–	–	·	–
CC(C)CCOc1ccc(Oc2nc(N(C)C)nc(N(C)C)n2)nn1	–	·	·	–	·
CCOC(=O)c1c(NC(=O)c2ccncc2)sc(C)c1C	–	–	–	–	–
O=[N+]([O-])c1ccccc1N/N=C/c1cccc(O)c1O	1.5µM	–	·	·	3.5µM
Cc1ccnc(NC(=O)c2cccc(NC(=O)CC3SC(N4CCCCC4)=NC3=O)c2)c1 (configuration not stated)	12µM	–	·	·	–
O=C(N/N=C/c1cc(O)ccc1[N+](=O)[O-])c1ccc2c(c1)OCCO2	0.6µM	2µM	·	·	?
